Cy5 interf NS3h: enhances or quenches Cy5 fluorescence in NS3h assay. Cy5-dT15 DNA with NS3h, fluorescence interference; actives lie on both sides; signal over control mean, under 1 quenches. fluorescence interference ratio at 100 µM. actives 6% (n = 16,000);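 active = compound fluorescence over control fluorescence at most 0.8, a quencher, or at least a set upper limit, an enhancer; inactive = ratio between 0.8 and the set upper limit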
HCV NS3h FP: hepatitis C NS3 helicase inhibition, primary screen; NS3h Cy5-dT15 DNA binding, fluorescence polarization; inhibition, % at 100 µM; actives 1.6% (n = 16,000);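 active = inhibition above the average over every tested compound plus 3 SD, cut at about 40% in these data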
HCV NS3h conf: hepatitis C NS3 helicase inhibition, confirmation. shares compounds with HCV NS3h FP. NS3h binding to Cy5-dT15 DNA, fluorescence polarization. inhibition, % at 100 µM. actives 20% (n = 240);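 active = percent inhibition of 50% or more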
SSB FP counter: counter-screen for HCV NS3 helicase inhibitors: E. coli SSB binding. shares compounds with HCV NS3h FP. E. coli SSB binding Cy5-dT15, fluorescence polarization. inhibition, % at 100 µM. actives 40% (n = 240);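 active = inhibition of at least 50%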;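 note: displacers lower Cy5 polarization so higher inhibition means more SSB displaced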
Target sequence (P0AGE0 whole entry, looked up): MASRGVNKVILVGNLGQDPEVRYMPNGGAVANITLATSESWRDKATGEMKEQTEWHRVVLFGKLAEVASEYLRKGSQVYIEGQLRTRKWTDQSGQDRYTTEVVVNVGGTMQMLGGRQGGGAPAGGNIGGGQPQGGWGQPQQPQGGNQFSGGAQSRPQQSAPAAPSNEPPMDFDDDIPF
Cy5 SSB interf: enhances or quenches Cy5-DNA fluorescence with E. coli SSB; shares compounds with HCV NS3h FP; Cy5-dT15/E. coli SSB fluorescence interference; actives lie on both sides; fluorescence interference ratio at 100 µM; actives 8% (n = 240); AID 720487;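 active = fluorescence interference ratio at or above 1.2, signal boosting, or at or below 0.8, signal quenching; inactive = ratio between 0.8 and 1.2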;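 note: ratio of compound well signal to mean negative control signal so 1 means no effect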
Cy5 interf conf: confirmation counter-screen for HCV NS3 helicase inhibitors: fluorescence interference. actives 44% (n = 240). shares compounds with HCV NS3h FP. fluorescence interference ratio at 100 µM, hits read low. Cy5-dT15 DNA/NS3h fluorescence interference counterscreen;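 active = fluorescence interference ratio at or below 0.8 quencher or at or above a set limitenhancer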;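 note: ratio of compound fluorescence to mean of negative controls so 1 means no interference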
The depositor's hits bear a star. Only some compounds are listed: those with a hit (about 6.9% of all), similar ones and a draw of the others.

For O=C(O)CCN1C(=O)/C(=C/c2cn(-c3ccccc3)nc2-c2ccc(Br)cc2)SC1=S the results were Cy5 interf NS3h 0.97, HCV NS3h FP 146*, HCV NS3h conf 35, SSB FP counter 25, Cy5 SSB interf 0.92 and Cy5 interf conf 0.87.
`CC(C)(C)NC(=O)CN(c1ccc(Cl)cc1)S(C)(=O)=O` gave Cy5 interf NS3h 0.95 and HCV NS3h FP 5.
O=C(COc1ccc(Cl)cc1)Nc1nc(-c2ccc(Cl)cc2)cs1 was read as Cy5 interf NS3h 0.93 and HCV NS3h FP 13.
For O=C(Nc1ccc(F)cc1)c1ccc([N+](=O)[O-])cc1 the results were Cy5 interf NS3h 1.1 and HCV NS3h FP -11.
For Cc1cc(C)cc(N2C(=O)NC(=O)/C(=C\c3ccccc3C)C2=O)c1 the results were Cy5 interf NS3h 1.1 and HCV NS3h FP -11.
Screening Cc1ccc(S(=O)(=O)N2CCN(Cc3ccccc3)CC2)cc1[N+](=O)[O-] returned Cy5 interf NS3h 0.98 and HCV NS3h FP 2.
`O=C(Nc1cccnc1)N1CCOCC1` gave Cy5 interf NS3h 1 and HCV NS3h FP -10.
O=C1C(Cl)=CC(=NS(=O)(=O)c2ccc(Cl)cc2)C(Cl)=C1Cl was read as Cy5 interf NS3h 0.98, HCV NS3h FP 85*, HCV NS3h conf 55*, SSB FP counter 81*, Cy5 SSB interf 0.77* and Cy5 interf conf 0.82.
Screening CCCc1cc(=O)oc2cc(C)cc(OCC(C)=O)c12 returned Cy5 interf NS3h 1.1 and HCV NS3h FP 9.
Screening COc1ccc(C2C(=C(O)c3ccc(Br)cc3)C(=O)C(=O)N2CCc2ccccc2)cc1OC (stereo unspecified) returned Cy5 interf NS3h 0.97 and HCV NS3h FP 7.
`CCOc1ccc(C(=O)Nc2ccc(C(C)=O)cc2)cc1OCC` gave Cy5 interf NS3h 1 and HCV NS3h FP 6.
COc1cc(/C=C2/SC(=S)NC2=O)cc(Cl)c1OCc1ccc(Cl)cc1Cl was read as Cy5 interf NS3h 1, HCV NS3h FP 48*, HCV NS3h conf 12, SSB FP counter 55*, Cy5 SSB interf 0.94 and Cy5 interf conf 0.85.
O=C(Nc1ccc(Nc2ccccc2)cc1)c1ccc([N+](=O)[O-])cc1 was read as Cy5 interf NS3h 0.95 and HCV NS3h FP 17.
`COc1ccc(C(=O)Nc2ccc3oc(-c4ccccc4Cl)nc3c2)cc1Br` gave Cy5 interf NS3h 0.93 and HCV NS3h FP 14.
COc1cc(C(=O)Oc2ccc(/C=N\NC(=O)COc3cccc4ccccc34)cc2)cc(OC)c1OC was read as Cy5 interf NS3h 1 and HCV NS3h FP 8.
Screening COc1cccc(OCCOc2c(Cl)cc(/C=C3/SC(=S)NC3=O)cc2OC)c1 returned Cy5 interf NS3h 0.97, HCV NS3h FP 70*, HCV NS3h conf 45, SSB FP counter 47, Cy5 SSB interf 0.97 and Cy5 interf conf 0.79*.
CC(=O)C(C1=NC(C)(C)Cc2cc(C)c(C)cc21)c1ccccc1 (stereo unspecified) was read as Cy5 interf NS3h 0.96 and HCV NS3h FP 18.
Screening CN1C(=O)C(=Cc2ccc(OCc3cccc(C(=O)O)c3)cc2)C(=O)N(C)C1=O returned Cy5 interf NS3h 1 and HCV NS3h FP 6.
O=C1C=CC(=O)N1c1ccc(Br)cc1[N+](=O)[O-] was read as Cy5 interf NS3h 0.95, HCV NS3h FP 79*, HCV NS3h conf 70*, SSB FP counter 8, Cy5 SSB interf 0.94 and Cy5 interf conf 0.92.
`O=[N+]([O-])c1cccc2c1NC(c1ccccc1F)C1CC=CC21` (stereo unspecified) gave Cy5 interf NS3h 0.96 and HCV NS3h FP 7.
Screening CN(C)/C=C1\N=C(c2cccc(F)c2)OC1=O returned Cy5 interf NS3h 1 and HCV NS3h FP 9.
Screening COc1ccc(Cl)cc1NC(=O)COc1ccc(Br)cc1C returned Cy5 interf NS3h 1.1 and HCV NS3h FP -21.
Screening CCOC(=O)c1[nH]c(=O)[nH]c1CSc1ccccn1 returned Cy5 interf NS3h 1, HCV NS3h FP 44*, HCV NS3h conf 1, SSB FP counter 14, Cy5 SSB interf 0.93 and Cy5 interf conf 0.9.
`CC1(C)CC(=O)C2=C(C1)N(c1ccccc1)C1=C(C2)C(=O)CC(C)(C)C1` gave Cy5 interf NS3h 0.95 and HCV NS3h FP -8.
Screening O=C1C=CC(=O)N1c1ccccc1N1C(=O)C=CC1=O returned Cy5 interf NS3h 1, HCV NS3h FP 81*, HCV NS3h conf 63*, SSB FP counter 11, Cy5 SSB interf 0.98 and Cy5 interf conf 0.95.
For Cc1ccc[n+](CC(=O)c2ccc(-c3ccccc3)cc2)c1 the results were Cy5 interf NS3h 0.96 and HCV NS3h FP 2.
O=C1/C(=C\c2ccc(-c3cccc(Cl)c3)o2)SC(=S)N1CCS(=O)(=O)O was read as Cy5 interf NS3h 0.84, HCV NS3h FP 84*, HCV NS3h conf 46, SSB FP counter 98*, Cy5 SSB interf 0.82 and Cy5 interf conf 0.88.
Cc1ccc(S(=O)(=O)N2CCC(=O)C(C)C2)cc1 (stereo unspecified) was read as Cy5 interf NS3h 0.74* and HCV NS3h FP 17.
CCc1cc(=O)oc2cc(C)cc(OC(C)=O)c12 was read as Cy5 interf NS3h 1.1 and HCV NS3h FP 1.
Screening COc1ccc(/C=C(/C#N)C(=O)Nc2cccc(C(F)(F)F)c2)cc1 returned Cy5 interf NS3h 1.1 and HCV NS3h FP 1.
For CC(C)(CN1CCOCC1)NS(=O)(=O)c1ccc(Cl)cc1 the results were Cy5 interf NS3h 1.1 and HCV NS3h FP -21.
For CC(/C=C1\SC(=S)N(C(C(=O)O)c2ccccc2)C1=O)=C\c1ccccc1 (stereo unspecified) the results were Cy5 interf NS3h 0.94, HCV NS3h FP 24, HCV NS3h conf 4, SSB FP counter 5, Cy5 SSB interf 0.97 and Cy5 interf conf 0.69*.
For COc1ccc(Br)cc1C(=O)Nc1ccc(C(C)=O)cc1 the results were Cy5 interf NS3h 1 and HCV NS3h FP -10.
`Clc1ccccc1Cc1noc(-c2ccccc2Cl)n1` gave Cy5 interf NS3h 0.92 and HCV NS3h FP 2.
O=C(Nc1ccccc1)Nc1nnc(SCc2ccc(F)cc2)s1 was read as Cy5 interf NS3h 0.99 and HCV NS3h FP 17.
Screening Cc1ccc(Br)cc1S(=O)(=O)N1CCN(C)CC1 returned Cy5 interf NS3h 0.86 and HCV NS3h FP 5.
`O=C1S/C(=C/c2ccc3c(c2)OCO3)C(=O)N1CN1CCCC1` gave Cy5 interf NS3h 0.57* and HCV NS3h FP -8.
